Bioassay records deposited in PubChem by National Center for Advancing Translational Sciences (NCATS).
PLK1 PBD block: blocks phosphopeptide binding to human PLK1 polo-box domain | P53350 | Plk1 PBD binding of FITC phosphopeptide, fluorescence polarization | Potency, µM, actives largely listed as inhibitors | 360,000 tested, 2.8% active | AID 720504; further: series mostly up to about 57 µM; nearly all actives have a fitted effect of over 65% in size
Target sequence (P53350 whole entry, looked up, the tested form may be a part): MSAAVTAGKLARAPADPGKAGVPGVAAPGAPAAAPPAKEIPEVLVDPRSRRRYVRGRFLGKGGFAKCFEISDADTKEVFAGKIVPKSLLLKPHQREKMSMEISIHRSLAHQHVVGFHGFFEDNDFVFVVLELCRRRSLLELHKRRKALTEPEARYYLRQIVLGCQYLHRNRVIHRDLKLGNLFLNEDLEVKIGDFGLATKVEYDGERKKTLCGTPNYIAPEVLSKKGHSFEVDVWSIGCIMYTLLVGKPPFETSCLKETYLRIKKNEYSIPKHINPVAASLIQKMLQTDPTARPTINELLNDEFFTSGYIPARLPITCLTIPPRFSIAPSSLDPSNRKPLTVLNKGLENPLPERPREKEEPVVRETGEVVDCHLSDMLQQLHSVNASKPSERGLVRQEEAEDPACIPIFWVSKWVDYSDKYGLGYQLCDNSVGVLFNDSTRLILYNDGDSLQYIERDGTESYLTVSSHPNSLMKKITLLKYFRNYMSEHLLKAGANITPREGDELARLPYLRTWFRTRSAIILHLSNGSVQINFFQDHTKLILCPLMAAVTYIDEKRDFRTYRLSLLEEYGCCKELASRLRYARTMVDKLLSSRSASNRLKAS
KAT2A inh: inhibitors of human GCN5L2 histone acetyltransferase; Q92830; GCN5L2 HAT assay, ThioGlo1 CoA-SH fluorescence; Potency, µM (doses to about 58.9 µM), actives largely listed as inhibitors; 390,000 tested, 0.21% active
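GCN5L2 (20 nM) in 50mM HEPES pH 7.5, 0.1mM EDTA, 0.01% Tween-20 preincubated 15 min with compounds at room temperature. Reaction started with H3(1-25) 75uM, acetyl-CoA 70uM, ThioGlo1 50uM; CoA-thiol fluorescence (Ex340/Em540) read at 0 and 20 min.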
GLS inhibitor: blocks human kidney-isoform glutaminase activity; AID 624170; Potency, µM (titrated, usually from 45.5 µM), usual class: inhibitors; 410,000 tested, 0.21% active; O94925; GLS enzymatic activity, qHTS titration
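hKGA; 45 mM KH2PO4 pH 8.2 + 0.02% Tween-20; cpd via pin tool; 1 mM Gln soln; GluOx/HRP/Amplex Red; RT 30 min; fluor. t0 & final.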
PI4K2A block: inhibitors of human PI4K2A. Q9BTU6. purified PI4K2A, ADP-Glo luminescence, 1 h; hits give low values. activity change, negative = inhibition, % at 76.9 µM. 420,000 tested, 0.13% active; in the data active means activity change below about -50%; inconclusive means mostly about -30% to -49%
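Compounds are screened against recombinant PI4K2A using PI as substrate and ATP, the latter dispensed at 300 microM. Reactions run one hour at ambient temperature before ADP-Glo detection; full inhibition defined by wells lacking enzyme.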
VDR inh: vitamin D3 receptor (human) inhibition; Potency, µM, most hits filed as inhibitors; VDR-SRC2-3 peptide fluorescence polarization, 2 h; 400,000 tested, 0.93% active
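Fluorescence polarization assay of small-molecule disruption of VDR binding to coregulator peptide SRC2-3. Compounds and controls pin-transferred, then read after 2 h incubation at ambient room temperature.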
A number is an active result; 0 = inactive; ? = inconclusive; - = no result shown. Most compounds without a hit are left out; they make up all but 3.1% or so of the library. Unless noted, the call rests on the fitted dose curve; in most records, active means well fitted curve in the direction sought with a large enough effect; inconclusive means small, poorly fitted or top-dose-only effect, or another doubt; inactive means no such curve, though single readings can be large; an effect the other way counts as inactive or inconclusive.

SMILES	PLK1 PBD block	KAT2A inh	GLS inhibitor	PI4K2A block	VDR inh
Cc1ccc(S(=O)(=O)ON2C(=O)c3cccc4cccc(c34)C2=O)cc1	0	0	0	0	0
CCc1ccc(/C=C/C(=O)NC2=NCCS2)cc1	-	-	-	0	-
COc1cccc(C(C#N)NCCCNC(C#N)c2cccc(OC)c2OC)c1OC (centres undefined)	0	-	0	0	0
O=C1c2ccccc2C(Nc2ccc(F)c(Cl)c2)N1Cc1ccco1 (centres undefined)	0	0	0	0	89µM
C=C1C(=O)[C@]23C[C@H]1CCC2[C@@]1(C)C(C[C@@H]3O)[C@](C)(C(=O)OC)CC[C@@H]1OC(C)=O (some centres undefined)	10.6µM	-	0	0	-
O=C([C@@H]1C[C@H]1c1ccccc1)N1CC[C@H]2[C@H](CCCN2Cc2cc(F)cc(F)c2)C1	-	-	-	0	-
C#CCNC(=O)C[C@@H]1C(=O)N(Cc2ccc(OC)cc2)/C2=C/CCCCC[C@@]21C(=O)OCC	-	-	-	0	-
COC[C@@H](c1ccc(C(F)(F)F)cc1)N1CCN(C2(C)CCN(C(=O)c3c(C)ncnc3C)CC2)C[C@H]1C	-	-	-	0	-
COC(=O)NC1CCC(NC(=O)OC)CC1 (centres undefined)	26.7µM	0	0	0	0
O=C(O)CC1NCCc2ccccc21 (centres undefined)	29.9µM	0	0	0	0
CCOc1cc(/C=C2/C(=O)N(c3ccccc3)N=C2C)ccc1OC(=O)c1ccco1	1.5µM	0	0	?	?
CCOc1ccc(C(=S)N2CCCC2)cc1	0	0	0	0	0
CN1CCN(c2cc3c(cc2F)c(=O)c(C(=O)O)cn3-c2ccc(F)cc2)CC1	-	?	0	0	0
C#CCN1CC(N(C)CCOC(=O)c2occ3ccccc23)CS1(=O)=O (centres undefined)	-	-	-	0	-
COC(=O)CC1C(=O)NCCN1C(=S)Nc1ccccc1 (centres undefined)	0	0	0	0	0
CN(C)C(=O)/N=N/C(=O)N(C)C	-	0	-	0	6.3µM
COc1cc(C(c2c(C)[nH][nH]c2=O)c2c(C)[nH][nH]c2=O)cc(Br)c1OC	26.7µM	0	0	0	?
NCCCCCCC(O)(P(=O)(O)O)P(=O)(O)O	-	0	-	-	0
CC1=NN(c2ccccc2)C(=O)/C1=C/C=C/C=C/N(C)C	0	0	0	?	0
COc1ccc(Cl)cc1NC(=S)N(Cc1ccccc1C)CC1CCC(C(=O)O)CC1 (centres undefined)	30µM	0	0	0	0
OC[C@H]1O[C@@H](n2cnc3c(=S)nc[nH]c32)[C@H](O)[C@@H]1O	-	-	-	0	-
COc1cc(/C=C2\C(=N)N3N=CSC3=NC2=O)ccc1OS(=O)(=O)c1ccccc1[N+](=O)[O-]	27µM	?	0	0	?
O=C(NCc1ccco1)C(c1ccco1)N(CCc1ccccc1)C(=O)Cn1nnc2ccccc21 (centres undefined)	3.8µM	0	0	0	0
O=C(O)CCN1C(=O)/C(=C\c2cccc(OCC(=O)Nc3ccc(Cl)cc3)c2)SC1=S	27µM	0	0	0	14µM
CN(C)S(=O)(=O)c1ccc(C(=O)NCC2CC2(Cl)Cl)cc1 (centres undefined)	23.8µM	0	0	0	?
SMILES	PLK1 PBD block	KAT2A inh	GLS inhibitor	PI4K2A block	VDR inh
Fc1ccccc1SCc1nnc(-c2ccccc2Br)o1	3.4µM	0	0	0	45µM
O=C1Nc2cc(Cl)cnc2N2CCCC12 (centres undefined)	30µM	0	0	0	?
CN(C(=O)C1CCN(c2cncnc2)CC1)C1CCCCC1	-	-	-	0	-
COC(=O)C1CN(Cc2ccc(F)cc2)CCS(=O)(=O)N1Cc1cn(Cc2ccc(Cl)cc2)nn1 (centres undefined)	-	-	-	0	-
CCOc1ccc(N2C(=O)CC(N3CCc4ccccc43)C2=O)cc1 (centres undefined)	0	0	0	0	0
CC(=O)N(c1onc(C)c1C)S(=O)(=O)c1ccc(N)cc1	-	-	-	0	-
Nc1sc(Cc2ccccc2)cc1C(=O)c1c(-c2ccccc2)[nH]c2ccccc12	19µM	-	-	0	-
COc1cccc(-c2cncnc2Nc2ccccc2)c1	-	?	-	-	40µM
O=C(NCCCCNC(=O)c1cccs1)c1cccs1	0	0	0	0	0
NCCS	?	0	0	0	22µM
S=C(Nc1ccccc1)N1N=C(c2cccs2)CC1c1cccs1 (centres undefined)	11.9µM	0	?	0	79.4µM
CN(C)c1cc(Cl)c2nonc2c1N	0	0	0	-57.0	?
CN(C)/C=N/c1nc2ncc(-c3ccc(Cl)cc3)c(/N=C/N(C)C)n2n1	27µM	0	0	0	0
O=C(NC1CCCCN(Cc2ccc(Cl)cc2)C1=O)C(c1ccccc1)c1ccccc1 (centres undefined)	-	-	-	0	-
O=c1c(-c2ccc(Br)cc2)[n+]([O-])c2ccccc2n1OCc1ccccn1	24µM	0	0	0	0
CCC(c1c(C)n(C)n(-c2ccccc2)c1=O)c1c(C)n(C)n(-c2ccccc2)c1=O	0	0	0	0	0
N=C1/C(=C\c2ccc(OC(=O)c3ccc(F)cc3)cc2)C(=O)N=C2SC(N3CCCC3)=NN12	?	0	0	0	?
CCOc1ccc(N2C(=O)CC(Sc3ccccc3C(=O)O)C2=O)c([N+](=O)[O-])c1 (centres undefined)	26.7µM	0	0	0	0
CCCN1C=CC(=C2C(=O)c3ccccc3C2=O)C=C1	0	0	0	-54	0
COCCCn1c(=N)c(C(=O)NC2CCCCC2)cc2c(=O)n3cc(C)ccc3nc21	-	0	0	0	0
COC(=O)[C@@]1(C)[C@H]2C(=O)N(C)C(=O)[C@H]2[C@H]2CN=C(SCC(=O)c3ccccc3)N21	24µM	0	0	0	32µM
O=C(c1ccc(-c2ccc([N+](=O)[O-])cc2)o1)N1CCCC(C(F)(F)F)C1 (centres undefined)	0	0	0	0	0
CCCCN(C)C(=O)c1oc(=O)c2ccccc2c1-c1ccc(C)cc1	-	-	-	0	-
CC(=O)n1c(C=Nc2ccc(Cl)cc2)c(O)c2ccccc21	6.7µM	0	0	0	0
S=C(Nc1cccc(Cl)c1)Nc1cccc2cnccc12	26.7µM	0	0	0	70.8µM
SMILES	PLK1 PBD block	KAT2A inh	GLS inhibitor	PI4K2A block	VDR inh
O=C(NCCc1ccccc1)OCc1cn(Cc2ccc(Cl)cc2)nn1	-	-	-	0	-
NS(=O)(=O)c1cccc(NC(=O)CSc2nc3nc(-c4cccs4)cc(C(F)(F)F)c3c(=O)[nH]2)c1	34µM	0	?	0	0
CN(C)C(=O)NC(NC(=S)Nc1ccccc1)C(Cl)(Cl)Cl (centres undefined)	12µM	0	0	0	?
CCOC(=O)N=S(N)(=O)c1ccccc1 (centres undefined)	0	-	0	0	0
Clc1cccc(Cl)c1CNc1ccc(N2CCCC2)cc1	?	0	7.08µM	0	?
O=c1c(O)c(-c2ccccc2O)oc2cc(O)cc(O)c12	-	0	-	-	0
